Compound activity: PubChem, Zoeller Lab, School of Medicine, Boston University
PL biosyn Enam = animal cell phospholipid biosynthesis inhibition, Enamine screen. ZR-82 CHO cells, pyrene fatty acid UV survival, CellTiter Blue; peroxisome-deficient CHO-K1 mutant line; plus DGAT-1, DGAT-2 and ACAT inhibitors. calls only at 10 µM. 20,000 compounds, 0.4% hits. AID 1347385;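 active = cell survival signal 2 SD away from solvent-only control wells, confirmed on one or two retests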;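 note: 3 h compound exposure then viability read about one day after UV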
Of the large screens only hits and unclear results are named; the others gave an inactive call. This is one part of a sample in which hits are shown more often than they occur.

Cc1nn(-c2ccccc2)c(N)c1N=Nc1ccc([N+](=O)[O-])c(C(F)(F)F)c1	PL biosyn Enam active
CCN1C(=Cc2cc(C)[n+](N3CCN(C)CC3)c(C)c2)Sc2ccccc21	none
COCCn1c(C)csc1=Nc1cccnc1	none
CN(C)c1ccc(N=Nc2ccc([N+](=O)[O-])cc2C(F)(F)F)cc1	PL biosyn Enam active
O=[N+]([O-])c1ccc(Cl)c(S(=O)(=O)Nc2ccc(SC(F)F)cc2)c1	none
O=C1Nc2ccc(Br)cc2C1=C(c1nc2ccccc2s1)c1nc2ccccc2s1	PL biosyn Enam active
S=C(NNc1ccnc2cc(Cl)ccc12)Nc1ccccc1Cl	PL biosyn Enam active
Cc1noc(C)c1S(=O)(=O)N1CCN(S(=O)(=O)c2ccc3c(c2)OCCCO3)CC1	none
CN1CCCN(c2ncnc3sccc23)CC1	none
O=S(=O)(N/N=C/c1c[nH]c2ccccc12)c1ccc(Br)cc1	none
c1ccc(C2=NN3C(C2)c2ccccc2OC32CCCC2)cc1 (stereo not given)	none
O=C1NC2(Oc3ccccc3C3CC(c4ccccc4)=NN32)/C(=C/c2cccc(OCc3ccccc3)c2)S1 (stereo not given)	PL biosyn Enam active
O=C(CSc1nccc(=O)[nH]1)NC12CC3CC(CC(C3)C1)C2	none
CC(C)N1C(=O)S/C(=C\c2ccc(N3CCOCC3)o2)C1=O	none
C/C(=N\n1c(-c2ccc(OC(F)F)cc2)csc1=NC(C)C)c1ccc(-n2ccnc2)cc1	PL biosyn Enam active
CN(C)c1ccc(N=Cc2cc([N+](=O)[O-])ccc2OC(F)F)cc1	none
Cc1nn(C)c(C)c1S(=O)(=O)N(Cc1ccco1)Cc1ccco1	none
COc1ccc(OC)c(C2SCCN2S(=O)(=O)c2ccc(I)cc2)c1 (stereo not given)	none
c1ccc(C2=NN3C(C2)c2ccccc2OC32CCCCC2)cc1 (stereo not given)	none
CCOC(=O)/C=C/C(=O)OCC1=C(C(=O)OCC)C(C)NC(=O)N1 (stereo not given)	none
Cc1ccc(C2=CC(c3ccccc3)n3nnnc3N2)cc1 (stereo not given)	none
C[C@H](N)c1nnc2c(Cl)cc(C(F)(F)F)cn12	none
Oc1c(Br)cc(/C=C/c2nc3ccccc3s2)cc1Br	none
O=S(=O)(C1=Cc2ccccc2CC1)N1CCCC1c1nc2ccccc2s1 (stereo not given)	none
Nc1nc(CSc2nnc(C3CC3)n2-c2ccccc2)nc(Nc2ccccc2)n1	none
O=C(CCCSc1nnc(-c2cccs2)n1C1CC1)c1cccs1	none
O=C1NC2(Oc3ccc(Br)cc3C3CC(c4ccccc4)=NN32)/C(=C/c2ccccc2)S1 (stereo not given)	PL biosyn Enam active
C=CCN1C(=O)/C(=N\N=C\c2c[nH]c3ccccc23)c2ccccc21	PL biosyn Enam active
CC(C)(C)c1cc(C=Nc2cc(C(C)(C)C)cc(C(C)(C)C)c2O)c(O)c(C(C)(C)C)c1	none
Cc1cccc(N=Nc2c(C)nn(-c3ccccc3)c2N)c1C	none
Oc1ccc(/C=N/Nc2ncc(C(F)(F)F)cc2Cl)c(O)c1	none
O=C1NC2(CCCc3sccc32)C(=O)N1Cc1coc(-c2cccs2)n1 (stereo not given)	none
Brc1ccccc1C=C(c1nc2ccccc2s1)c1nc2ccccc2s1	none
O=C(CSc1nccc(=O)[nH]1)c1ccc(Cl)s1	none
CC1(C)Oc2ccccc2C2CC(c3ccc(-c4ccccc4)cc3)=NN21 (stereo not given)	none
OCCCNc1ncnc2sccc12	none
O=S(=O)(Nc1cc2c3c(oc2c2ccccc12)CCCC3)c1ccc2ccccc2c1	none
CC1C/C(=N\NC(=O)C(N)=O)CC(C)(C)C1 (stereo not given)	none
C(=N\n1c(-c2ccco2)csc1=NCCc1ccccc1)/c1ccco1	none
CN(C)P(=Nc1ccc([N+](=O)[O-])cc1Br)(N(C)C)C(C)(C)C	none
Cn1c(SCC(=O)N2CCCC2)nnc1-c1ccco1	none
CCN(CC)Cc1nc(N2CCN(S(=O)(=O)c3ccc(Cl)s3)CC2)c2c(C)c(C)sc2n1	none
ClC1(Cl)CC1CNc1ncnc2sccc12 (stereo not given)	PL biosyn Enam active
Fc1ccc(NC(=S)NNc2ccnc3cc(Cl)ccc23)cc1	none
O=S(=O)(Nc1nc2ccc(F)cc2s1)c1ccccc1C(F)(F)F	none
C=CCn1sc(N)c(C(=O)OCC)c1=S	PL biosyn Enam active
Nc1nc(=O)c2cccnc2s1	none
Nc1c(C(=O)CSc2ncnc3sccc23)c(=O)[nH]c(=O)n1C1CC1	none
O=C(NC(=S)NCCNC(=S)NC(=O)c1cccs1)c1cccs1	none
Cc1ccc(-n2nc(C)c(N=Nc3ccccc3C)c2N)cc1	none
Cc1ccc(N=Nc2cc(C(C)(C)C)cc(Br)c2O)cc1	PL biosyn Enam active
O=[N+]([O-])c1ccc(-c2csc(=Nc3ccc(F)cc3)n2/N=C/c2ccc3c(c2)OCCO3)cc1	none
Cc1ccc(C)c(N=Nc2c(C)[nH]c3ccccc23)c1	PL biosyn Enam active
CCN1C(=Cc2cc(C)[n+](CCO)c(C)c2)Sc2ccccc21	none
C(=N\n1c(-c2ccccc2)csc1=NCCc1ccccc1)/c1c[nH]c2ccccc12	PL biosyn Enam active
CCCn1c(SCC(=O)C(C)(C)C)n[nH]c1=O	none
NC(=O)c1c(NC(=O)c2ccc(Br)o2)sc2c1CCCCC2	none
CN(C)C(CNc1ncnc2sccc12)c1cccs1 (stereo not given)	none
CCc1cc2c(SCC(=O)c3[nH]c(C)c(C(C)=O)c3C)ncnc2s1	none
CC(C)(C)N/N=C/c1cc(Br)c(O)c(Br)c1	none
CCCCN(CCCC)[P+](Nc1n[nH]c(=O)[nH]c1=O)(N(CCCC)CCCC)N(CCCC)CCCC	PL biosyn Enam active
Brc1ccc(-c2oc(-c3ccccc3)nc2-c2ccccc2)cc1	none
CC(C)(C)P(=NC(=S)Nc1ccc(N2CCOCC2)cc1)(N1CCCCCC1)N1CCCCCC1	none
O=[N+]([O-])c1ccc(N=Nc2ccc(NCC(F)(F)C(F)F)cc2)c(Cl)c1	PL biosyn Enam active
COc1ccc(-c2cn(-c3ccccc3)c3[n+]2CCCS3)cc1	none
NC(=S)N/N=C/c1c[nH]c2ccccc12	none
C=CCN=c1scc(-c2ccc(OC(F)F)cc2)n1/N=C(\C)c1ccc2c(c1)OCCO2	none
CCN(CC)S(=O)(=O)c1ccc2oc(=S)n(CN3CCCC(CO)C3)c2c1 (stereo not given)	none
FC(F)Oc1ccc(NC(=S)Nc2ccc(SC(F)F)cc2)cc1Cl	none
Fc1ccc(-n2nc(SCCOc3ccccc3)sc2=S)cc1	none
Cc1nc(N)sc1N=Nc1cccc2ccccc12	PL biosyn Enam active
Cc1sc2ncn(CC(=O)C34CC5CC(CC(C5)C3)C4)c(=O)c2c1C	none
Nc1ccc([N+](=O)[O-])cc1C(F)(F)F	none
COc1ccccc1N=Nc1c(O)ccc2ccccc12	none
O=C(OC1c2ccccc2-c2ccccc21)C12CC3CC(CC(O)(C3)C1)C2	none
S=C(NNc1ccnc2cc(Cl)ccc12)Nc1ccc(Cl)cc1	none
N=C(N)N=Nc1c(O)[nH]c2ccccc12	none
CCOC(=O)C1=C(COC(=O)c2cc3c(s2)CCCC3)NC(=O)NC1c1cccs1 (stereo not given)	none
CCOC(=O)c1c(N)sc(C(N)=O)c1C	none
CCC1(C)Oc2ccccc2C2CC(c3ccccc3)=NN21 (stereo not given)	none
COCCN=c1scc(-c2ccc(OC(F)F)cc2)n1/N=C(\C)c1ccc2c(c1)OCO2	none
CCC(CO)[n+]1c(C)cc(C=C2Sc3ccccc3N2Cc2ccccc2)cc1C (stereo not given)	PL biosyn Enam active
CN=c1scc(-c2ccccc2)n1/N=C/c1c[nH]c2ccccc12	none
Cc1cc(=S)[nH]c2ccccc12	none
CCOC(=O)c1c(N)oc(C)c1C(C)=O	none
